Data taken from PubChem BioAssay (NCI).
This is part of a sample that, as a whole, favours compounds with a hit. Of some 79,000 tested, about 15% had one in any assay. Unmarked numbers belong to inactive results. Active and inactive are the calls of the source. Cut-off read from the data, not from the text of the source: active = growth inhibition above about 70%; inactive = the rest.

Experiments:
[1] = NCI Yeast Anticancer Drug Screen. Data for the rad50 strain (AID 155);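 note: 0% = growth of vehicle-only cultures of the same strain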; settings: S. cerevisiae rad50 strain growth inhibition; at 50.0 µM; hits give high values
How it was run: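 Growth of the mutant yeast was measured after compound exposure and referenced to vehicle-treated cultures.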

[2] = NCI Yeast Anticancer Drug Screen. Data for the mec2-1 strain (AID 157); settings: S. cerevisiae mec2-1 strain, at 50.0 µM, hits give high values
How it was run: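 Compounds were applied to mec2-1 yeast cells. Their growth was then compared with that of vehicle-treated cultures to give growth inhibition.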

[3] = NCI Yeast Anticancer Drug Screen. Data for the sgs1 mgt1 strain (AID 161);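 note: 0% = growth of cultures given vehicle only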; settings: S. cerevisiae sgs1 mgt1 strain, at 50.0 µM, hits give high values
How it was run: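 Growth of a repair-deficient yeast mutant was monitored after compound treatment and expressed as inhibition relative to vehicle-treated cultures.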

[4] = NCI Yeast Anticancer Drug Screen. Data for the cln2 rad14 strain (AID 165);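 note: 0% = growth equal to vehicle treated cultures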; settings: S. cerevisiae cln2 rad14 strain, at 50.0 µM, hits give high values
How it was run: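 Strain: cln2 rad14 yeast, altered in cell cycle control and DNA damage repair. Read-out: growth inhibition vs vehicle.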

[5] = NCI Yeast Anticancer Drug Screen. Data for the bub3 strain (AID 167); settings: S. cerevisiae bub3 mutant strain, at 50.0 µM, hits give high values
How it was run: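 Whole-cell yeast assay. The mutant strain was incubated with compounds, and growth inhibition was determined by comparison with vehicle-treated cells.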

[6] = NCI Yeast Anticancer Drug Screen. Data for the mlh1 rad18 strain (AID 175); settings: S. cerevisiae mlh1 rad18 strain growth inhibition; at 50.0 µM; hits give high values
How it was run: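 A repair-deficient yeast strain is exposed to test compound, and growth is scored relative to vehicle-treated controls.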

| Structure (SMILES) | growth inhibition [1] [%] | growth inhibition [2] [%] | growth inhibition [3] [%] | growth inhibition [4] | growth inhibition [5] [%] | growth inhibition [6] [%] |
| --- | --- | --- | --- | --- | --- | --- |
| CCOC(=O)c1ccc(NCCCc2c(C)nc(N)[nH]c2=O)cc1 | 5.25 | 9.5 | -9.15 | -10.3% | 34.6 | -2.85 |
| O=C(c1ccc(-c2ccccc2)cc1)N(C(=O)c1cc(N2CCOCC2)ccn1)c1ccc([N+](=O)[O-])cc1 | 43 | 17.8 | 45.8 | 22.9% | -5.6 | 8.6 |
| NC(=O)Cc1c(F)c(F)c(F)c(F)c1F | 9.95 | -20.5 | -0.95 | 8.85% | 28.8 | 5.3 |
| O=C1OC2CCCC[C@@H]2C2C[C@]34CCCCC3[C@@H](C(=O)O4)C12 (stereo partly specified) | 23.1 | -6.85 | 9.9 | 15.6% | 12 | 42.7 |
| COc1ccc(-c2c(C#N)c(S)n(C3OC(COC(C)=O)C(OC(C)=O)C(OC(C)=O)C3OC(C)=O)c(=O)c2C#N)cc1 (stereo unspecified) | -18.1 | -12.2 | -6.3 | -16.3% | 16.4 | 14 |
| CCC(=O)c1c(O)c2ccccc2oc1=O | -21.1 | 9.45 | -5.2 | -4.1% | 11.8 | 8.1 |
| CC1=C2C(=CC(C)(CO)C2O)C(O)C(C)(O)C12CC2 (stereo unspecified) | 21.1 | -5.15 | -17.1 | 1.95% | -13.9 | -29.8 |
| Cc1ncnc(N)c1N | 18.3 | 14.2 | 8.95 | 26.1% | 18.1 | 2.8 |
| O=[N+]([O-])c1ccc(P(=O)(O)c2ccc([N+](=O)[O-])cc2)cc1 | 15 | 17.6 | 23.6 | -25.9% | -11 | 34.7 |
| CC1=C(/C=C/C(C)=C/C=C/C(C)=C/C=C/C=C(C)/C=C/C=C(C)/C=C/C=C(C)/C=C/C=C(\C)C(=O)O)C(C)(C)CCC1 | 3.7 | 25.6 | -21.8 | 18.6% | 7.6 | -2.1 |
| CN1CCN(C(CO)Cc2ccccc2)CC1 (stereo unspecified) | 3.85 | -10.1 | -9.5 | -15.8% | 8.8 | -7.4 |
| CC(C)(N)COC(=O)c1ccc([N+](=O)[O-])cc1 | 3.4 | -23.7 | 7.1 | 0.15% | 12.2 | 10.2 |
| N[C@@H]1c2c(Br)sc(Br)c2C(=O)[C@H]1Br | -5.35 | -2.85 | 5.6 | 5.95% | -7.05 | -17.4 |
| NC(N)=NC(=O)c1ccccc1 | -26.4 | -12.2 | -9.55 | -23.1% | -0.55 | 12.9 |
| O=C(/C=C(\O)C(=O)O)/C=C(\O)c1ccc(Cl)cc1 | -15.7 | 0.7 | -27.4 | -10.4% | -23.8 | -31.5 |
| O=c1[nH]c2ccccc2c(=O)n2cccc12 | 10.4 | 23.6 | 7.8 | -7.5% | -5.75 | 1.9 |
| O=c1oc(-c2cccc(C[n+]3ccccc3)c2)nc2cc(Cl)ccc12 | -14.9 | -6.8 | -11.4 | -0.45% | -7.1 | -4.75 |
| CC(=O)OCCc1ccccc1C#N | 7.35 | 9.05 | 9.3 | -11.1% | -4.25 | 11.9 |
| c1ccc(-c2nnn(CCN3CCCCC3)n2)cc1 | 33.1 | 20.9 | -3.9 | 12.1% | 34 | 23.5 |
| O=C(O)C(CCOc1ccccc1)(CCc1ccccc1)C(=O)O | 4.1 | -10.8 | 5.7 | -58.5% | -8.1 | -13.4 |
| N#CCc1ccccc1S(=O)(=O)O | 13.3 | -0.75 | -3.45 | -9.75% | 5.05 | 0.25 |

| Structure (SMILES) | growth inhibition [1] [%] | growth inhibition [2] [%] | growth inhibition [3] [%] | growth inhibition [4] | growth inhibition [5] [%] | growth inhibition [6] [%] |
| --- | --- | --- | --- | --- | --- | --- |
| O=[N+]([O-])c1ccc(OP(=O)(O)O)cc1 | -5.9 | 13.3 | -9.85 | 20.2% | 8.95 | -10.2 |
| c1ccc(-c2nnc(-c3ccccc3)c3nonc23)cc1 | 0.55 | 14.6 | 9.1 | -12.8% | 12.6 | -22.3 |
| Cc1ccc(S(=O)(=O)OC2C3OC(C)(C)OC3OC2C2CSC(=S=O)S2)cc1 (stereo unspecified) | 31.6 | -0.6 | 21.8 | 22.2% | -3.15 | 12.7 |
| COC1C2CCC1C(N=O)C2Br (stereo unspecified) | -23.2 | 3.75 | -3.1 | -44.9% | 0.65 | -14.7 |
| OC(CI)C1OCOC(CI)C1O (stereo unspecified) | -11.7 | 3.65 | 10.7 | -26.5% | -3.75 | 16.4 |
| CCCCCCCCCCCC[Si](c1ccccc1)(c1ccccc1)c1ccccc1 | 9.3 | 6.2 | 26.1 | 22.9% | 1 | 24.5 |
| COc1ccc(NS(=O)(=O)c2ccc(NCc3c4ccccc4nc4cc(Cl)ccc34)cc2)nn1 | 20.2 | 45 | 9.65 | -30.8% | -8.3 | 37.5 |
| CC1(C)C2CCC1(CC(=O)O)C(O)C2=O (stereo unspecified) | -13.3 | -23.2 | -14.6 | -12.6% | -4.6 | -5.45 |
| O=c1ccn(Cc2ccccc2)c(=O)[nH]1 | 25.6 | -10.3 | 4.35 | -29.4% | -3.95 | 21.9 |
| O=c1[nH]c2ccccc2nc1/C=C/NC(=S)Nc1ccccc1 | -11.4 | -18.1 | -20 | 6% | -0.95 | -2.2 |
| CC(C)NCCC(O)c1cc2ccccc2o1 (stereo unspecified) | -12.8 | -4 | -17.6 | -7.1% | -35.5 | 5.15 |
| CC([N+](=O)[O-])S(=O)(=O)c1ccccc1 (stereo unspecified) | 3.55 | -20.1 | -10.4 | -7.45% | -2.95 | 5.5 |
| O=C(O)c1cnc(Cl)c(Br)c1 | -12.1 | -3.35 | 6.7 | -17.9% | -27.1 | 2.5 |
| N#CC1CCN(Cc2ccccc2)C(C#N)C1 (stereo unspecified) | -9.05 | -2.65 | -16.8 | -4.8% | -14.2 | 3.25 |
| Cc1ccc(CCn2cnc3c(N(CCO)CCO)ncnc32)cc1 | -8.45 | 23.8 | -6.85 | 15.6% | 7.95 | -9.6 |
| COc1cc(C2c3cc4c(c(OC(=O)c5ccncc5)c3CC3COC(=O)C32)OCO4)cc(OC)c1OC (stereo unspecified) | 1.15 | -11.6 | 35.8 | 15.8% | 5.8 | -0.05 |
| O=S(=O)(NOCCCCONS(=O)(=O)c1ccccc1)c1ccccc1 | 27.6 | 17.6 | 11.2 | 92.1% (active) | 26.3 | -6.15 |
| CSc1nc(-c2ccccc2)c(C(=O)NC(C)CN2CCCCC2)s1 (stereo unspecified) | 13.5 | 5.15 | 7.45 | 11% | -3.2 | 11.1 |
| O=C(O)CSc1ncccc1[N+](=O)[O-] | 8.85 | -0.65 | -6.05 | 12.9% | -32.6 | 4.35 |
| C=C1CC[N+]2(CCCC)CCCC12 (stereo unspecified) | 4.85 | 29.2 | 16.2 | -4.1% | 41.6 | 1 |
